# Measurements reported in the supplement of paper PMC8728848.
# This is one part of a sample in which the strongest signals are shown more often than they occur.
# Assays:
# Assay in all cases: glycan array binding signal (z-score within array); higher = stronger binding
# Conditions in all cases: glycan notation: IUPAC condensed, linker removed
# [1] = biological target: GlcNAc(b1-3)Man
# Procedure, shortened: (§1)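 The binding signal is a Z-score computed within each array and averaged over linkers. Arrays of the same protein sequence at different concentrations or buffers were also averaged together. Data originate from 3228 arrays in the Consortium for Functional Glycomics database, kept only where the protein sequence was available.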
# [2] = biological target: GlcNAc(b1-3)[GlcNAc(b1-6)]Gal(b1-4)GlcNAc
# Procedure, shortened: as §1
# [3] = biological target: Kdn(a2-3)Gal(b1-4)Glc
# Procedure, shortened: as §1
# [4] = biological target: MurNAc(b1-4)GlcNAc
# Procedure, shortened: as §1
# [5] = biological target: Neu5Ac(a2-3)Gal(b1-3)GalNAc(b1-4)[Neu5Ac(a2-3)]Gal(b1-4)Glc
# Procedure, shortened: as §1
# [6] = biological target: Neu5Ac(a2-3)Gal(b1-3)GalNAc(b1-4)[Neu5Ac(a2-8)Neu5Ac(a2-3)]Gal(b1-4)Glc
# Procedure, shortened: as §1
# [7] = biological target: Neu5Ac(a2-3)Gal(b1-3)GlcNAc(b1-2)Man
# Procedure, shortened: as §1
# [8] = biological target: Neu5Ac(a2-3)Gal(b1-3)[Fuc(a1-4)]GlcNAc
# Procedure, shortened: as §1
# [9] = biological target: Neu5Ac(a2-3)Gal(b1-4)Glc
# Procedure, shortened: as §1
# [10] = biological target: Neu5Ac(a2-3)Gal(b1-4)GlcNAc(b1-2)Man(a1-3)[Neu5Ac(a2-3)Gal(b1-4)GlcNAc(b1-2)Man(a1-6)]Man(b1-4)GlcNAc(b1-4)[Fuc(a1-6)]GlcNAc
# Procedure, shortened: as §1
# [11] = biological target: Neu5Ac(a2-3)Gal(b1-4)GlcNAc(b1-2)[Neu5Ac(a2-3)Gal(b1-4)GlcNAc(b1-4)]Man(a1-3)[GlcNAc(b1-4)][Neu5Ac(a2-3)Gal(b1-4)GlcNAc(b1-2)[Neu5Ac(a2-3)Gal(b1-4)GlcNAc(b1-6)]Man(a1-6)]Man(b1-4)GlcNAc(b1-4)GlcNAc
# Procedure, shortened: as §1
# [12] = biological target: Neu5Ac(a2-3)Gal(b1-4)GlcNAc(b1-2)[Neu5Ac(a2-3)Gal(b1-4)GlcNAc(b1-6)]Man(a1-6)[Neu5Ac(a2-3)Gal(b1-4)GlcNAc(b1-2)Man(a1-3)][GlcNAc(b1-4)]Man(b1-4)GlcNAc(b1-4)GlcNAc
# Procedure, shortened: as §1
# [13] = biological target: Neu5Ac(a2-3)Gal(b1-4)GlcNAc(b1-3)Gal(b1-4)GlcNAc(b1-3)[Neu5Ac(a2-3)Gal(b1-4)GlcNAc(b1-3)Gal(b1-4)GlcNAc(b1-6)]GalNAc
# Procedure, shortened: as §1
# [14] = biological target: Neu5Ac(a2-3)Gal(b1-4)GlcNAc(b1-3)GalNAc
# Procedure, shortened: as §1
# [15] = biological target: Neu5Ac(a2-3)Gal(b1-4)GlcNAc(b1-3)[Neu5Ac(a2-3)Gal(b1-4)GlcNAc(b1-6)]GalNAc
# Procedure, shortened: as §1
# [16] = biological target: Neu5Ac(a2-3)Gal(b1-4)[Fuc(a1-3)]GlcNAc(b1-3)GalNAc
# Procedure, shortened: as §1
# [17] = biological target: Neu5Ac(a2-6)Gal(b1-4)GlcNAc(b1-2)Man(a1-3)[Man(a1-6)]Man(b1-4)GlcNAc(b1-4)GlcNAc
# Procedure, shortened: as §1
# [18] = biological target: Neu5Ac(a2-6)Gal(b1-4)GlcNAc(b1-2)Man(a1-3)[Neu5Ac(a2-6)Gal(b1-4)GlcNAc(b1-2)Man(a1-6)]Man(b1-4)GlcNAc(b1-4)[Fuc(a1-6)]GlcNAc
# Procedure, shortened: as §1
# [19] = biological target: Neu5Ac(a2-6)Gal(b1-4)GlcNAc(b1-3)Gal(b1-4)GlcNAc(b1-2)Man(a1-3)[Neu5Ac(a2-6)Gal(b1-4)GlcNAc(b1-3)Gal(b1-4)GlcNAc(b1-2)Man(a1-6)]GalNAc
# Procedure, shortened: as §1
# [20] = biological target: Neu5Ac(a2-6)Gal(b1-4)GlcNAc(b1-3)Gal(b1-4)GlcNAc(b1-3)GalNAc
# Procedure, shortened: as §1
# [21] = biological target: Neu5Ac(a2-6)GalNAc(b1-4)GlcNAc
# Procedure, shortened: as §1
# [22] = biological target: Neu5Ac(a2-6)GlcNAc(b1-4)GlcNAc(b1-4)GlcNAc
# Procedure, shortened: as §1
# [23] = biological target: Neu5Ac(a2-8)Neu5Ac(a2-3)Gal(b1-3)GalNAc(b1-4)[Neu5Ac(a2-3)]Gal(b1-4)Glc
# Procedure, shortened: as §1
# [24] = biological target: Neu5Ac(a2-8)Neu5Ac(a2-3)Gal(b1-4)GlcNAc
# Procedure, shortened: as §1
# [25] = biological target: Neu5Ac(a2-8)Neu5Ac(a2-3)[Gal(b1-3)GalNAc(b1-4)]Gal(b1-4)Glc
# Procedure, shortened: as §1
# [26] = biological target: Neu5Ac9Ac(a2-3)Gal(b1-3)GlcNAc
# Procedure, shortened: as §1
# [27] = biological target: Neu5Gc(a2-3)Gal(b1-4)Glc
# Procedure, shortened: as §1
binder,measurement,setting,value
LlpB (Pseudomonas fluorescens) (protein) MGSSHHHHHHSSGLVPRGSHMASSGFRIILFNSANNGTAILPPRNCLVAGQYLESPSKRYKLILEADGNLRLYDNGVPIWVADSSVPYTYVDNRPNTNLVTCFYMQGSAFLVDRVGSRTWATIGDWIDGAADRAYLQVQDDGNVVVVDGVPRWARFGFTPAALPNRGVFYPDHGTGPLPSFPVWSWTF,glycan array binding signal (z-score),[1],0.669
same,glycan array binding signal (z-score),[2],-0.461
same,glycan array binding signal (z-score),[3],3.03
same,glycan array binding signal (z-score),[4],2.54
same,glycan array binding signal (z-score),[5],2.9
same,glycan array binding signal (z-score),[6],-1.93
same,glycan array binding signal (z-score),[7],2.63
same,glycan array binding signal (z-score),[8],2.3
same,glycan array binding signal (z-score),[9],2.98
same,glycan array binding signal (z-score),[10],-0.332
same,glycan array binding signal (z-score),[11],1.21
same,glycan array binding signal (z-score),[12],-0.505
same,glycan array binding signal (z-score),[13],-0.12
same,glycan array binding signal (z-score),[14],-0.794
same,glycan array binding signal (z-score),[15],-0.411
same,glycan array binding signal (z-score),[16],0.993
same,glycan array binding signal (z-score),[17],2.88
same,glycan array binding signal (z-score),[18],3.58
same,glycan array binding signal (z-score),[19],2.6
same,glycan array binding signal (z-score),[20],-0.312
same,glycan array binding signal (z-score),[21],-0.182
same,glycan array binding signal (z-score),[22],2.47
same,glycan array binding signal (z-score),[23],2.81
same,glycan array binding signal (z-score),[24],-1.02
same,glycan array binding signal (z-score),[25],-1.03
same,glycan array binding signal (z-score),[26],-0.008
same,glycan array binding signal (z-score),[27],0.956
